# Test results from PubChem BioAssay (NCI).
# The panel holds about 83,000 compounds, 20% with a hit somewhere; the sample as a whole holds those more often.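 96-well plates, one dose, 48 hours. Percent growth reported; active if below 10.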 A number with no mark means an inactive call. Calls of active or inactive are those of the source.
# Test system: A549/ATCC NSCLC
# Assay: NCI-60 one-dose screen, 48 h (100 = growth as untreated, 0 = no growth, -100 = all killed)
# Details: 10 µM unless noted
row,Compound,growth
1,COc1ccc(S(=O)(=O)N2CCN(c3cc4c(cc3F)c(=O)c(C(=O)O)cn4C3CC3)CC2)c(OC)c1,93.6%
2,CCC(C)NCC(=O)O (stereo not given),105%
3,O=C(O)Cc1ccc2c(c1)Cc1cccnc1O2,96.1%
4,COc1cc(Cn2c(SCC(=O)Nc3ccc(Cl)cc3)nc3ccccc3c2=O)cc(OC)c1OC,64.9%
5,CC(C)(C)OC(=O)N[C@@H](Cc1ccccc1)C(=O)N(Cc1ccccc1)C1(C(=O)NCc2ccccc2)CCN(Cc2ccccc2)CC1,24.8%
6,COC(=O)C(CC(=O)c1ccc(-c2ccccc2)cc1)c1ccccc1 (stereo not given),76.6%
7,C=C1C(=O)O[C@H]2[C@H]1CC/C(Cn1cc(-c3ccccc3C(F)(F)F)nn1)=C\CC[C@@]1(C)O[C@@H]21,42.9%
8,O=C(O)C(=Cc1c2ccccc2cc2ccccc12)C(=O)O,92.1%
9,CN(C)c1nc(N)c(N=O)c(N)n1,109%
10,CCCCCCC[C@@H](O)CC(=O)N[C@H](CCCCN)C(=O)N[C@H](Cc1c[nH]c2ccccc12)C(=O)NC(CCCCN)C(=O)N[C@H](CC(C)C)C(=O)N[C@H](Cc1ccccc1)C(=O)N[C@H](CCCCN)C(=O)N[C@H](CCCCN)C(=O)N[C@H](CC(C)C)C(=O)N1CCCC1C(=O)N[C@H](CCCCN)C(=O)N[C@H](Cc1ccccc1)C(=O)N[C@H](CC(C)C)C(=O)N[C@H](Cc1c[nH]cn1)C(=O)N[C@H](CC(C)C)C(=O)N[C@H](C)C(=O)N[C@H](CCCCN)C(=O)N[C@H](CCCCN)C(=O)N[C@H](Cc1ccccc1)C(=O)O (stereo not given in full),-47.3% (active)
